Bioassay records deposited in PubChem by several laboratories.
Mtb FBA inh: Mtb fructose-bisphosphate aldolase inhibition. purified M. tuberculosis FBA, fluorescence read-out. inhibition, % at 1 µM. 2.3% of 360,000 active. AID 588726; in the data active means inhibition above about 27%;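 further: 0% = vehicle and 100% = reference inhibitor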
UGM FP inh: Mtb UDP-galactopyranose mutase inhibition. 0.06% of 320,000 active. purified UGM, fluorescence polarization probe displacement. inhibition, % at 10 µM; in the data active means inhibition above about 10%, passing the limit was not always enough; inconclusive means no clear call, values can overlap the other calls
Target sequence (P9WIQ1 whole entry, looked up): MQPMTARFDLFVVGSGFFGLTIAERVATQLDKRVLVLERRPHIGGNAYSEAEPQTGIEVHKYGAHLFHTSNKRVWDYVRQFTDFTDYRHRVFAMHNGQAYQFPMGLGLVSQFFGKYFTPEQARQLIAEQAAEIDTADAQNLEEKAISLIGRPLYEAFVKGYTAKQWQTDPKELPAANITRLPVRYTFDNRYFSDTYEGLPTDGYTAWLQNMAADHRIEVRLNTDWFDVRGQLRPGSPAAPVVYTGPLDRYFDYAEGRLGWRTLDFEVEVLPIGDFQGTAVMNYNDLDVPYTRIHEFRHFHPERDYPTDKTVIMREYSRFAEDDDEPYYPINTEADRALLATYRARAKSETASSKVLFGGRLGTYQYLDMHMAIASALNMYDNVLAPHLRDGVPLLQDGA
FadD28 FP inh: M. tuberculosis FadD28 bisubstrate binding inhibition | FadD28 bisubstrate probe binding, fluorescence polarization | inhibition, % at 12.5 µM | 0.22% of 360,000 active | AID 588549; in the data active means inhibition above about 8.5%, passing the limit was not always enough; inconclusive means no clear call, values can overlap the other calls
Mtb betalactam: beta-lactam sensitization of Mtb H37Rv | M. tuberculosis H37Rv growth with meropenem, percent inhibition | inhibition, % at 25 µM | 0.27% of 330,000 active | AID 434955; call rule not given here;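 further: growth measured after seven days incubation then overnight dye step; 0% = bacteria only wells and 100% = bacteria with antibiotic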
GDH-TPI inh: inhibits GDH-TPI coupling enzymes, artifact for Mtb FBA screen; GDH-TPI coupled enzyme counterscreen, NADH absorbance; inhibition, % at 4.8 µM; 1.2% of 360,000 active; AID 588335; in the data active means inhibition above about 30%;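 further: 0% = DMSO wells and 100% = wells lacking the enzyme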
Rv3671c inh: Rv3671c (M. tuberculosis) protease inhibition; 0.048% of 320,000 active; inhibition, % at 5.96 µM; in the data active means inhibition above about 38%;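 further: extracellular domain of Rv3671c used as enzyme; 0% = enzyme with DMSO and 100% = no enzyme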
An asterisk follows results filed as active; ? = inconclusive; . = no result shown; + = active, no number. The list is not random: actives were taken first. Their share in the collection is about 3.7%.

SMILES	Mtb FBA inh	UGM FP inh	FadD28 FP inh	Mtb betalactam	GDH-TPI inh	Rv3671c inh
COc1ccc(C2=NN(C(=O)c3ccco3)C(c3cccs3)C2)cc1OC (stereo not drawn)	-1.8	.	-5.4	.	38.0*	.
COc1cc(OC)c2c(C)cc(=O)oc2c1	+	4.4	-2.6	26.6	21.5	6.7
CCOc1ccc(/C=N/Nc2cc(N3CCOCC3)nc(C)n2)c(O)c1	5.1	0.8	0.1	85.5	34.2*	10.6
COc1ccc(CCNc2oc(-c3ccc(OC)c(OC)c3)nc2C#N)cc1	+	-0.8	12.3*	-5.2	36.0*	0.0
N=c1c(C(=O)NCc2ccco2)cc2c(=O)n3ccccc3nc2n1Cc1ccccc1	162.8*	-0.8	?	-9.9	15.4	5.7
COc1ccc(/C=C/C(=O)NC(=S)Nc2ccc(S(=O)(=O)Nc3nccnc3OC)cc2)cc1	0.4	.	-3.3	3.2	49.3*	-30.4
CC(C)C[C@H]1CN([C@@H](Cc2ccccc2)CN2CCC[C@@H]2CN2C(=O)C(=O)NC[C@@H]2Cc2ccccc2)C(=O)C(=O)N1CC1CCCCC1	-0.6	.	-5.0	.	.	.
CCc1cc2c3c(c(=O)oc2cc1OC(C)C(=O)O)CCCC3 (stereo not drawn)	158.7*	1.7	-6.6	2.5	16.4	-1.3
COc1ccccc1C(=O)N1CCN(C(=O)c2oc3c(C)c(C)ccc3c2C)CC1	3.3	.	-2.7	.	9.8	.
CCOc1c2ccc(C(=O)NCc3ccccc3OC)cc2nn1CC	46.8*	-0.7	1.6	11.6	-1.2	6.4
Nc1cccc2c(O)cc(S(=O)(=O)O)cc12	13.1	.	36.0*	.	19.4	.
CC(=O)c1ccc(N2CCN(C(=O)c3ccc4[nH]c(C)c(C)c4c3)CC2)cc1	4.8	-2.1	-1.0	-2.0	35.4*	3.6
COc1cccc(-c2nn(C)c3sc(C(=O)NCc4ccc(C)cc4)cc23)c1	17.8	-0.1	-12.3	7.6	5.3	-93.2
CCC(=O)Nc1ccc2oc(-c3cccc(C)c3)nc2c1	139.2*	3.9	-4.0	4.9	4.6	0.5
Cc1cccn2c(=O)c(/C=C(\C#N)C(=O)NC3CCS(=O)(=O)C3)c(N3CCC(C(N)=O)CC3)nc12 (stereo not drawn)	191.6*	-1.7	-2.7	-7.4	0.0	-3.7
Cc1ccc(OCC(=O)OCC(=O)NC2CCCCCC2)cc1C	-1.7	.	-1.1	.	5.4	.
COc1ccc2cc3cc(C(=O)NCc4ccco4)oc3nc2c1	140.3*	0.5	-4.5	54.8	20.2	-15.1
CN(C)/C=C/C(=O)/C=C/c1ccc(Cl)cc1Cl	1.2	-1.5	-1.6	-5.7	22.4	7.8
CCCCNC(=O)C1(C)CCCCN1C(=O)c1cc(-c2ccccc2)cs1 (stereo not drawn)	1.9	.	-0.9	.	16.0	.
CN(C)CCCNc1nc(N)c([N+](=O)[O-])c(NCCO)n1	-2.8	-1.2	-2.8	-2.8	38.2*	3.9
O=C1N=C2N(CCN3CCCCC3)c3ccccc3N2/C1=C\c1ccc([N+](=O)[O-])s1	5.9	.	-0.1	.	1.3	.
O=[N+]([O-])c1ccc(N=NNc2ccccc2)cc1	77.6*	3.5	-2.9	-4.1	10.8	-6.5
Cc1ccc(-c2noc(C3CCCN(C(=O)c4cccc(F)c4)C3)n2)cc1 (stereo not drawn)	0.7	1.1	1.4	6.9	-10.0	-2.5
COc1ccc([C@H]2C[C@H](n3cc(-c4ccc(F)cc4)nn3)[C@@H](O)CN2CC2CCCCC2)cc1	3.9	.	-1.3	.	22.6	.
N=C1C(c2nc3ccccc3[nH]2)=C(O)CN1c1ccc(F)cc1	2.9	-2.6	0.3	.	0.5	-4.0
CC1Cc2cc(/C(O)=C3/C(=O)C(=O)N(CCCn4ccnc4)C3c3ccc([N+](=O)[O-])cc3)ccc2O1 (stereo not drawn)	2.1	.	-2.0	.	12.6	.
CCOC(=O)C1=C(C)N(C[C@@H]2CC[C@@H](Cc3ccc(-c4ccccc4)cc3)O2)C(=O)NC1C1CC1 (stereo partly drawn)	-0.9	.	-1.3	.	-3.6	.
N#Cc1c(C(F)(F)F)cc(-c2ccco2)nc1SCc1ccccn1	18.6	-2.8	1.0	2.7	12.7	-9.9
CCOCCC(=O)Nc1ccc2c(c1)c(=O)n(C)n2-c1ccccc1F	181.1*	.	-3.6	.	11.9	.
O=C(Cn1c(NCCCO)nc2ccccc21)c1ccc(Cl)cc1Cl	-1.4	2.3	0.1	1.1	1.5	-1.2
